In this assay the test system is primary human hepatic stellate cells (donor 1). In words: scaled lipid accumulation score (0 = DMSO-like, 1 = nortriptyline-like); higher = stronger HSC inactivation (lipid re-accumulation), active = hit call of the paper. Particulars: 48 h.
Where [1] appears, read: library stock concentration: 10 mM.
Setting [2] is: library stock concentration: 3.33 mM.
Where [3] appears, read: library stock concentration: 5.3 mM.
Setting [4] is: library stock concentration: 80 uM.
Where [5] appears, read: library stock concentration: 400 uM.
The mark [6] stands for this setting: library stock concentration: 2 mM.
Where [7] appears, read: library stock concentration: 1 mM.
Setting [8] is: library stock concentration: 6.4 mM.

“And” between values parts separate entries of the source, which are not always exact repeats. Equal values may be shown once. Where a name gives a salt, the structure may show the parent alone. Hit rate of the full screen: of about 5,800 compounds, about 620 (11%) showed activity. For the sample, actives were picked, then their nearest neighbours and some compounds at random. A number with no mark means an inactive call.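 The calls were made as follows: active = score above a cut-off or among the top three wells of a plate; in these data no inactive exceeds 0.85.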

In the case of `CC(C)(C)NCC(O)c1ccc(O)c(CO)c1` (racemic) [Albuterol (+/-)], the “scaled lipid accumulation score” value under setting [1] is 0.068.
Still for that read-out and setting: for `CO/N=C(\C(=O)N[C@@H]1C(=O)N2C(C(=O)O)=C(CSc3nnnn3C)CS[C@H]12)c1csc(N)n1` the value was ≤ 0.
With `CC(C)=CCCC(C)(OC1OC(COC2OCC(O)C(O)C2O)C(O)C(O)C1O)C1CCC2(C)C1C(O)CC1C3(C)CCC(OC4OC(CO)C(O)C(O)C4O)C(C)(C)C3CCC12C` (centres undefined) [Gynostemma Extract], the “scaled lipid accumulation score” value by setting is: under setting [2], 0.01; under setting [1], ≤ 0.
On to `O=C(CCCN1CCC(O)(c2ccc(Br)cc2)CC1)c1ccc(F)cc1` [Bromperidol], for which the “scaled lipid accumulation score” value was 0.632. Besides, for the setting “library stock concentration: 4.8 mM”, the “scaled lipid accumulation score” value was 0.429.
For `O=C(CCCN1CCC(O)(c2ccc(Cl)cc2)CC1)c1ccc(F)cc1` [Haloperidol] [listing 1 of 2 here], the “scaled lipid accumulation score” value under setting [1] is 1.12 (active).
For `O=C(CCCN1CCC(O)(c2cccc(C(F)(F)F)c2)CC1)c1ccc(F)cc1` [Trifluperidol 2HCl], for the setting “library stock concentration: 4.9 mM”, the “scaled lipid accumulation score” value is 0.327.
Regarding `NC(=O)C1(N2CCCCC2)CCN(CCCC(=O)c2ccc(F)cc2)CC1`, the “scaled lipid accumulation score” value under setting [1] is ≤ 0.
As to `O=C(CCCN1CCC(O)(c2ccc(Cl)cc2)CC1)c1ccc(F)cc1` [Haloperidol HCl], under setting [3], the “scaled lipid accumulation score” value is 0.419.
In the case of `O=C(CCCN1CCC(O)(c2ccc(Cl)cc2)CC1)c1ccc(F)cc1` [Haloperidol hydrochloride], under setting [1], the “scaled lipid accumulation score” value was 0.78.
In the case of `Cl.O=C(CCCN1CCC(O)(c2cccc(C(F)(F)F)c2)CC1)c1ccc(F)cc1` [Trifluperidol hydrochloride], under setting [1], the “scaled lipid accumulation score” value is 0.88 (active).
For `O=C(CCCN1CCC(O)(c2ccc(Cl)cc2)CC1)c1ccc(F)cc1` [Haloperidol] [listing 2 of 2 here], the “scaled lipid accumulation score” value was 0.589. Also, under setting [2], the “scaled lipid accumulation score” value is 0.302. For the same molecule, the “scaled lipid accumulation score” value under setting [3] is 0.447. The “scaled lipid accumulation score” value under setting [1] is 0.787 and 0.814 and 0.297.
As to `COc1ccc(C2(CNC(=O)c3ccc(NC(=O)c4ccco4)cc3)CCOCC2)cc1`, the “scaled lipid accumulation score” value was ≤ 0 under setting [4], ≤ 0 under setting [5], ≤ 0 under setting [6] and ≤ 0 under setting [1].
For the molecule `CCCCC[C@H](O)/C=C/[C@@H]1[C@@H](C/C=C\CCCCO)[C@@H](O)C[C@H]1O` [Prostaglandin F2.alpha. Alcohol], under setting [7], the “scaled lipid accumulation score” value is ≤ 0.
Take `CCCn1c(=O)c2[nH]c(-c3ccc(S(=O)(=O)O)cc3)nc2n(CCC)c1=O` [1,3-Dipropyl-8-p-sulfophenylxanthine]: the “scaled lipid accumulation score” value under setting [1] was 0.108.
Regarding `CC1=C(C(=O)OC(C)C)C(c2cccc([N+](=O)[O-])c2)C(C(=O)OC2CN(C(c3ccccc3)c3ccccc3)C2)=C(N)N1` (centres undefined) [Azelnidipine], the “scaled lipid accumulation score” value is 0.061 under setting [2] and 0.189 under setting [1].
Turning to `O=C(CCC/C=C\C[C@@H]1[C@@H](/C=C/[C@@H](O)CCc2ccccc2)[C@H](O)C[C@@H]1O)NC(CO)CO` [17-phenyl trinor Prostaglandin F2.alpha. serinol amide], the “scaled lipid accumulation score” value under setting [7] was 0.062.
Regarding `COc1cc(NC(=O)c2ccccn2)ccc1Cl`, the “scaled lipid accumulation score” value was ≤ 0 under setting [2] and ≤ 0 under setting [1].
For the molecule `COc1ccc(NC(=O)c2cc(OCCCN(C)C)nn2Cc2ccccc2)cc1.Cl` [CFM 1571 hydrochloride], under setting [1], the “scaled lipid accumulation score” value was 1.11 (active).
Turning to `COCCOc1nc(-c2ccc(Cl)c(Cl)c2)n(-c2ccc(NC(=O)CCl)cc2)n1` [MI-2 (MALT1 inhibitor)], the “scaled lipid accumulation score” value by setting is: under setting [2], 0.584; under setting [1], 0.62.
For the molecule `O=C(O)CCC/C=C\CC1C(O)CC(O)C1/C=C/C(O)COc1cccc(Cl)c1` (centres undefined) [Cloprostenol], the “scaled lipid accumulation score” value under setting [7] was ≤ -0.021.
Take `O=C(O)CCC/C=C\CC1C(O)CC(O)C1/C=C/C(O)COc1cccc(Cl)c1` (centres undefined): the “scaled lipid accumulation score” value under setting [1] was ≤ -0.001.
Consider `CC1CC(OC(=O)C(O)c2ccccc2)CC(C)(C)N1C` (centres undefined) [Eucatropine hydrochloride], for which the “scaled lipid accumulation score” value was ≤ 0. For the same molecule, the “scaled lipid accumulation score” value (library stock concentration: 6.1 mM) was ≤ -0.001. The “scaled lipid accumulation score” value under setting [1] was ≤ 0.
Take `CC1O[C@H](O[C@]2(O[C@H]3CC[C@@]4(C)C(=CC[C@H]5[C@@H]6C[C@H]7[C@H]([C@H](C)[C@H]8CC[C@H](C)CN87)[C@@]6(C)CC[C@@H]54)C3)C[C@@H](O[C@@H]3OC(CO)[C@@H](O)[C@@H](O)C3O)[C@@H](O)C(CO)O2)C(O)[C@@H](O)[C@H]1O` (stereo partly drawn) [Solanine alpha]: the “scaled lipid accumulation score” value is ≤ 0.
With `CNC(=C[N+](=O)[O-])NCCSCc1ccc(CN(C)C)o1` [Ranitidine hydrochloride], the “scaled lipid accumulation score” value is ≤ 0. Also, under setting [1], the “scaled lipid accumulation score” value is ≤ 0 and ≤ -0.006.
For `CNC(=C[N+](=O)[O-])NCCSCc1ccc(CN(C)C)o1` [Ranitidine], the “scaled lipid accumulation score” value by setting is: under setting [2], ≤ 0; under setting [8], ≤ 0; under setting [1], 0.049 and ≤ 0.
Take `Cc1ccc(NC(=O)NCCSCc2ccc(CN(C)C)o2)cc1Cl`: the “scaled lipid accumulation score” value under setting [1] was 0.931 (active).
Turning to `CNC(=C[N+](=O)[O-])NCCSCc1ccc(CN(C)C)o1` [Ranitidine HCl], the “scaled lipid accumulation score” value under setting [8] is ≤ 0.
As for `CN(C)C/C=C/C(=O)Nc1ccc(C(=O)Nc2cccc(Nc3nccc(-c4cccnc4)n3)c2)cc1`, under setting [1], the “scaled lipid accumulation score” value was 1.15 (active).
With `CN(C)C/C=C/C(=O)Nc1ccc(C(=O)Nc2cccc(Nc3ncc(Cl)c(-c4c[nH]c5ccccc45)n3)c2)cc1`, the “scaled lipid accumulation score” value reads like this: under setting [4], 0.587; under setting [5], 0.669; under setting [6], 0.638; under setting [1], 0.41.
Consider `Cc1cc(NC(=O)c2cccc(NC(=O)C=CCN(C)C)c2)ccc1Nc1nccc(-c2cccnc2)n1`, for which the “scaled lipid accumulation score” value by setting is: under setting [2], 1.08 (active); under setting [1], 1.02 (active).
`CN(C)C/C=C/C(=O)Nc1cccc(Nc2ncc3c(n2)N(C)c2ccccc2C(=O)N3C)c1`: the “scaled lipid accumulation score” value was ≤ -0.009 under setting [4], 0.1 under setting [5], 0.846 under setting [6] and 0.566 under setting [1].
As to `C[C@@H]1CC2C3C[C@H](F)C4=CC(=O)C=C[C@]4(C)[C@@]3(F)[C@@H](O)C[C@]2(C)[C@@]1(O)C(=O)COC(=O)C(C)(C)C` (some centres undefined) [Flumethazone pivalate], the “scaled lipid accumulation score” value was 0.012 (library stock concentration: 4 mM) and ≤ 0 under setting [1].
For the molecule `c1ccc2c(-c3ccncc3)c[nH]c2c1` [Rho Kinase Inhibitor III, Rockout], the “scaled lipid accumulation score” value under setting [2] is ≤ 0.
Take `COc1ccc(-c2ccc3cc(C(=O)O)ccc3c2)cc1C12CC3CC(CC(C3)C1)C2` [Adapalene]: the “scaled lipid accumulation score” value is ≤ 0 under setting [2] and ≤ 0 under setting [1].
Regarding `COc1ccc(-c2ccc3cc(C(=O)O)ccc3c2)cc1C12CC3CC(CC(C3)C1)C2`, the “scaled lipid accumulation score” value under setting [1] is 0.008.
Consider `COc1cc(-c2cc(-c3cccc(O)c3)cnc2N)cc(OC)c1OC`, for which the “scaled lipid accumulation score” value by setting is: under setting [2], ≤ -0.009; under setting [1], ≤ 0.
As for `CC(=O)NC(CC(=O)O)C(=O)O` (racemic) [Aspartic acid, N-acetyl (R,S)], the “scaled lipid accumulation score” value is 0.182.
In the case of `Cl.N/C(=N\C(=O)c1nc(Cl)c(N)nc1N)NCc1ccc(Cl)cc1Cl`, the “scaled lipid accumulation score” value (library stock concentration: 11.8 mM) is 0.876 (active).
In the case of `Cl.N/C(=N\Cc1ccccc1)NC(=O)c1nc(Cl)c(N)nc1N`, the “scaled lipid accumulation score” value (library stock concentration: 14 mM) is 1.1 (active).
Consider `Cl.N/C(=N\C(=O)c1nc(Cl)c(N)nc1N)NCc1ccccc1` [Benzamil hydrochloride], for which the “scaled lipid accumulation score” value under setting [1] was 1.09 (active).
As to `NC(=O)NC(=O)Cc1ccccc1` [Phenacemide], the “scaled lipid accumulation score” value under setting [1] was ≤ 0.
`N[C@H](Cc1ccccc1)C(=O)O` [D-phenylalanine]: under setting [1], the “scaled lipid accumulation score” value is ≤ -0.022.
Turning to `N/C(=N\C(=O)c1nc(Cl)c(N)nc1N)NCc1ccccc1` [Benzamil], the “scaled lipid accumulation score” value (library stock concentration: 6.3 mM) is 0.287.
For `N/C(=N\C(=O)c1nc(Cl)c(N)nc1N)NCc1ccccc1` [Benzamil hydrochloride], the “scaled lipid accumulation score” value is 0.168.
With `CCCCC/C=C\CCCC/C=C\C/C=C\CCCC(=O)O` [5(Z),8(Z),14(Z)-Eicosatrienoic Acid], the “scaled lipid accumulation score” value under setting [7] is ≤ 0.
As to `CCCCC[C@H](O)/C=C/[C@@H]1[C@H](C/C=C\CCCC(=O)O)[C@@H](O)C[C@H]1O` [8-iso Prostaglandin F2.alpha.], the “scaled lipid accumulation score” value under setting [7] was ≤ 0.
Consider `CC(C)(C)n1nc(-c2cccc3ccccc23)c2c(N)ncnc21` [1-Naphthyl PP1], for which the “scaled lipid accumulation score” value under setting [1] is 0.016.
For `CC(C)(C)C#Cc1cc(N(C(=O)[C@H]2CC[C@H](C)CC2)[C@H]2CC[C@H](O)CC2)c(C(=O)O)s1` [VX-222 (VCH-222, Lomibuvir)], the “scaled lipid accumulation score” value by setting is: under setting [2], ≤ 0; under setting [1], 0.047.
For `Cc1c(O)c(=O)ccn1C`, under setting [1], the “scaled lipid accumulation score” value was ≤ 0.
As to `O.O.O.O.O=C([O-])CC(O)(CC(=O)[O-])C(=O)[O-].[Li+].[Li+].[Li+]` [Lithium citrate], the “scaled lipid accumulation score” value is ≤ 0 (library stock concentration: 9.5 mM) and 0.016 under setting [1].
As for `CCCCC/C=C\C\C=C/C=C/C=C/CC(=O)CCCC(=O)O` [5-Ketoeicosatetraenoic acid], the “scaled lipid accumulation score” value (library stock concentration: 100 uM) is ≤ -0.021.
`CC(C)NCC(O)COc1ccccc1-n1cccc1` (centres undefined) [Isamoltane hemifumarate]: the “scaled lipid accumulation score” value under setting [1] was 0.25.
For `CCCCCC=CCC=CCC=CCC=CCCCC(=O)SCC(O)CO` (centres undefined) [Arachidonoyl-1-thio-Glycerol], the “scaled lipid accumulation score” value under setting [7] was 0.021.
With `CC(C)(Oc1ccc(Cl)cc1)C(=O)OCCOC(=O)c1cccnc1` [Etofibrate], the “scaled lipid accumulation score” value under setting [2] is ≤ 0 and the “scaled lipid accumulation score” value under setting [1] is ≤ -0.001.
For `C[C@@H]1C[C@H]2[C@@H]3CCC4=CC(=O)C=C[C@]4(C)[C@@]3(F)[C@@H](O)C[C@]2(C)[C@@]1(O)C(=O)CO` [Dexamethasone (DHAP)], in that order: 0.017 and ≤ 0.
Turning to `C[C@@H]1C[C@H]2[C@@H]3CCC4=CC(=O)C=C[C@]4(C)[C@@]3(F)[C@@H](O)C[C@]2(C)[C@@]1(O)C(=O)CO` [Dexamethasone], the “scaled lipid accumulation score” value is ≤ -0.006 and ≤ -0.001 (library stock concentration: 5.1 mM); ≤ 0 and ≤ -0.006 under setting [1]; 0.007 (library stock concentration: 12.7 mM).
Take `CN(C)CCC=C1c2ccccc2Sc2ccc(Cl)cc21` [Chlorprothixene]: the “scaled lipid accumulation score” value under setting [1] was 1.03 (active).
As for `CN(C)CC/C=C1/c2ccccc2Sc2ccc(Cl)cc21` [Chlorprothixene hydrochloride], the “scaled lipid accumulation score” value by setting is: (library stock concentration: 5.7 mM) 0.756; under setting [1], 0.429 and 0.701.
Take `CN(C)CC/C=C1\c2ccccc2CSc2ccccc21` [Dosulepin hydrochloride]: the “scaled lipid accumulation score” value was 0.845.
As to `CN(C)CC/C=C1/c2ccccc2Sc2ccc(Cl)cc21` [Chlorprothixene], the “scaled lipid accumulation score” value under setting [2] was 0.345.
Take `CN(C)CC/C=C1\c2ccccc2Sc2ccc(Cl)cc21.Cl` [Chlorprothixene hydrochloride]: the “scaled lipid accumulation score” value is 0.902 (active).

Source of the values: the supplement of paper PMC9135407.
